In the library only some 4.1% were active in any assay of this set; here they are far more common.
AmpC detergent: blocks E. coli AmpC beta-lactamase in detergent assay | Potency, µM (titrated, usually from 114 µM), for inactives: top-dose activity change, negative = inhibition, most hits filed as inhibitors | 0.041% of 370,000 active | AmpC hydrolysis of nitrocefin, absorbance 480 nm, 0.01% Triton | P00811 | AID 485294;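 also: 0% = no-compound wells and -100% = no-enzyme wells; nearly all actives have a fitted effect of over 25% in size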
Target sequence (P00811 whole entry, looked up): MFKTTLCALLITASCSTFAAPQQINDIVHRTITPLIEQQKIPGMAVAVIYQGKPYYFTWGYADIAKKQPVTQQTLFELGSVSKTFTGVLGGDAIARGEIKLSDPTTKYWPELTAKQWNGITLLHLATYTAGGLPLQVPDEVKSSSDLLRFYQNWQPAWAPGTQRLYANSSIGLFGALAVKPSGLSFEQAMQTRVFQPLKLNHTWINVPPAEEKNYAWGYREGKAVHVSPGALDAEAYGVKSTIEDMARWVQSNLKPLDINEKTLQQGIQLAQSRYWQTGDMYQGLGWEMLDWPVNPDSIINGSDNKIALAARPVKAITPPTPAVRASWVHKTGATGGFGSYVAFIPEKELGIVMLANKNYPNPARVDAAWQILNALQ
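20 mM phosphate pH 7.0 + 0.01% (detergent screen) or 0.0001% Triton X-100; 5.3 nM AmpC reagent; cpd preinc 15 min RT; nitrocefin (800 uM stock) to start; A480 q20 s × 4 min; Activity was normalised to no-enzyme and no-compound control wells.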
AMA1-RON2 inh: AMA1-RON2 (P. falciparum) interaction inhibition | AlphaScreen AMA1-biotinylated RON2 peptide binding | Potency, µM (series often up to 58.2 µM), without a hit: top-dose activity change, negative = inhibition, actives largely listed as inhibitors | 0.2% of 360,000 active | AID 720542;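 also: 0% = vehicle wells and -100% = peptide control; nearly all actives have a fitted effect of over 45% in size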
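AMA1 (3D7) with his tag at 25 nM final met compounds first, then biotinylated RON2 peptide at 25 nM; detection used donor plus acceptor beads, 10 µg/mL apiece, read by AlphaScreen after 30 min at room temperature.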
FMDV inh: antivirals against foot and mouth disease virus | Potency, µM (titrated, usually from 57.9 µM), inactives show at the highest dose activity change, negative = inhibition, most hits filed as inhibitors | FMDV antiviral cell-based qHTS | 1.2% of 410,000 active | AID 1159524; calls by dose curve; tested in HEK293T cells; also: read-out not given here; nearly all actives have a fitted effect of over 45% in size
Sm TGR block: S. mansoni TGR enzyme inhibition; purified TGR, DTNB reduction, TNB absorbance 405 nm; Potency, µM (titrated, usually from 114 µM), for inactives: at the highest dose activity change, negative = inhibition, most hits filed as inhibitors; 3% of 360,000 active; AID 485364; also: nearly all actives have a fitted effect of over 60% in size
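Kinetic colorimetric format: TGR-catalysed, NADPH-driven DTNB reduction monitored via TNB absorbance. Enzyme dispensed at 20 nM; compound exposure 15 min at room temperature before reaction start.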
AmpC inh no detg: inhibitors of E. coli AmpC beta-lactamase without detergent | AmpC nitrocefin hydrolysis, absorbance 480 nm, 0.0001% Triton | Potency, µM (series often up to 57.1 µM), for inactives: at the highest dose activity change, negative = inhibition, most hits filed as inhibitors | 0.52% of 330,000 active | AID 485341;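 also: plate controls were no compound for no effect and no enzyme for full effect; nearly all actives have a fitted effect of over 20% in size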
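20 mM phosphate pH 7.0 + 0.01% (detergent screen) or 0.0001% Triton X-100; 5.3 nM AmpC reagent; cpd preinc 15 min RT; nitrocefin (800 uM stock) to start; A480 q20 s × 4 min; Activity was normalised to no-enzyme and no-compound control wells.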
* hit, by the source's call. Unless noted, calls follow the shape of the dose curve; as a rule, active = well fitted curve in the direction sought with a large enough effect; inconclusive = small, poorly fitted or top-dose-only effect, or another doubt; inactive = no such curve, though single readings can be large; an effect the other way counts as inactive or inconclusive. Unless noted, % is scaled to controls: 0 for no effect and ±100 for the full control effect; potency is read from the fitted curve at half-maximal effect.

Results for Cc1ccc(C(c2cc(Cl)c3cccnc3c2O)N2CCN(C)CC2)cc1 (stereo not drawn) ?
AmpC detergent: -4%; AMA1-RON2 inh: -2%; FMDV inh: inconclusive; Sm TGR block: 0.71µM*; AmpC inh no detg: -32%

Results for Cc1ccc(NC(=O)c2cc(-c3ccc(C)o3)nc3ccccc23)cc1 ?
AmpC detergent: 2%; AMA1-RON2 inh: -3%; Sm TGR block: 25µM*; AmpC inh no detg: 5%

Results for CCCc1cc(C(=O)NCCc2ccccc2)no1 ?
AmpC detergent: -4%; AMA1-RON2 inh: 8%; FMDV inh: 46%; Sm TGR block: 3%; AmpC inh no detg: 11µM*

What do the screens show for `Cc1nc(S/C(=C\c2ccc(-c3ccc(C(=O)O)c(Cl)c3)o2)C(=O)O)n[nH]1`?
AmpC detergent: -3%; AMA1-RON2 inh: 18µM*; FMDV inh: -5%; Sm TGR block: 35µM*; AmpC inh no detg: -35%

Results for CCCCn1c(O)c(C(C)=NCCN2CCOCC2)c(=O)[nH]c1=O ?
AmpC detergent: 1%; AMA1-RON2 inh: 48%; FMDV inh: -7%; Sm TGR block: -3%; AmpC inh no detg: -14%

What do the screens show for `CN(C1=C(N2CCOCC2)C(=O)c2ccccc2C1=O)c1ccccc1`?
AmpC detergent: -5%; AMA1-RON2 inh: 16µM*; FMDV inh: 0%; Sm TGR block: 25µM*; AmpC inh no detg: -4%

Results for COc1ccc(CCn2c(-c3ccco3)nc3nc4ccccc4nc32)cc1 ?
AmpC detergent: -12%; AMA1-RON2 inh: -4%; FMDV inh: 0%; Sm TGR block: 50µM*; AmpC inh no detg: 12%

How did Cc1cccc(N2CCN(C(=O)CS(=O)(=O)c3cccc4nsnc34)CC2)c1C do in these assays?
AmpC detergent: 2%; FMDV inh: -21%; Sm TGR block: -17%

Results for CCC(C(=O)NC1C(=O)N2C(C(=O)O)=C(CSc3nnc(C)s3)CSC12)c1ccccc1 (stereo not drawn) ?
AmpC detergent: inconclusive; AMA1-RON2 inh: 31%; FMDV inh: -6%; Sm TGR block: 4µM*; AmpC inh no detg: -20%

How did CCc1ccc(NC(=O)Cn2cc(S(=O)(=O)c3ccc(F)cc3)c(=O)c3cc(OC)ccc32)cc1 do in these assays?
AmpC detergent: 7%; FMDV inh: -10%; Sm TGR block: 5%

How did CC(=O)C(=Cc1ccc(O)cc1)C(C)=O do in these assays?
AmpC detergent: -7%; AMA1-RON2 inh: 3%; FMDV inh: -19%; Sm TGR block: 45µM*; AmpC inh no detg: -27%

How did CC(=NCc1ccco1)c1c(O)n(C)c(=O)n(C)c1=O do in these assays?
AmpC detergent: -5%; AMA1-RON2 inh: 8%; FMDV inh: -23%; Sm TGR block: -17%; AmpC inh no detg: -2%

How did Cc1cc(OCC(=O)NCC2CCC(C(=O)O)CC2)c2c(C)c(Cc3ccccc3)c(=O)oc2c1 (stereo not drawn) do in these assays?
AmpC detergent: -15%; AMA1-RON2 inh: -3%; FMDV inh: 8%; Sm TGR block: 32µM*; AmpC inh no detg: 15%

What do the screens show for `CCc1cc2c(cc3c(=O)n(CC(=O)NCCc4ccc(OC)cc4OC)nc(CC)n32)s1`?
AmpC detergent: -5%; FMDV inh: -4%; Sm TGR block: -2%

Results for CCC(=O)Nc1cccc(-c2cn3c(C)csc3n2)c1 ?
AmpC detergent: 6%; FMDV inh: 5%; Sm TGR block: 72%

How did COc1cc(CNCc2cc3cc(C)ccc3nc2-c2ccc(F)cc2)cc(OC)c1OC do in these assays?
FMDV inh: 8%

How did Cc1nc(NC(=O)c2ccccc2)sc1-c1csc(Nc2cccc(F)c2)n1 do in these assays?
AmpC detergent: -8%; Sm TGR block: 12%; AmpC inh no detg: 16µM*

How did CCn1c(-c2ccccc2F)nc2cc(NC(C)=O)cc(C(=O)N3CCNC(=O)C3CC(=O)OC)c21 (stereo not drawn) do in these assays?
FMDV inh: -14%

Results for Cc1cccc(-n2nnnc2S(C)(=O)=O)c1 ?
AmpC detergent: 3%; FMDV inh: 25µM*; Sm TGR block: 2.5µM*

What do the screens show for `Cc1ccc(C(C(=O)NCc2ccco2)N(Cc2ccco2)C(=O)CNC(=O)c2ccco2)cc1` (stereo not drawn)?
AmpC detergent: 2%; AMA1-RON2 inh: -10%; FMDV inh: 3%; Sm TGR block: 45µM*; AmpC inh no detg: 2%

What do the screens show for `CCCn1cnc2c(c1=O)c1nc3ccccc3nc1n2CCC1=CCCCC1`?
AmpC detergent: -22%; Sm TGR block: -3%; AmpC inh no detg: -14%

Results for O=C(c1ccco1)N(Cc1cccnc1)c1nc2ccc(F)cc2s1 ?
AmpC detergent: -1%; FMDV inh: 14%; Sm TGR block: -1%

What do the screens show for `CCCCCc1c(-c2ccccc2F)ncn1CCc1ccccc1OC`?
AMA1-RON2 inh: -25%; FMDV inh: 32µM*

What do the screens show for `CCc1ccc(NC(=O)CCNS(=O)(=O)c2ccc3c(c2)oc(=O)n3C)cc1`?
AmpC detergent: 10%; FMDV inh: -11%; Sm TGR block: -17%

What do the screens show for `O=C(CNC(=O)c1cccc([N+](=O)[O-])c1)OCCCC(=O)c1ccc(F)cc1`?
AMA1-RON2 inh: -2%; FMDV inh: -20%; AmpC inh no detg: -10%

How did Cc1cc2c(cc(C(=O)NCCCN3CCOCC3)n2Cc2ccc(Cl)cc2)o1 do in these assays?
AmpC detergent: 4%; AMA1-RON2 inh: 5%; FMDV inh: -14%; Sm TGR block: 35µM*; AmpC inh no detg: 190%

How did CC(=O)c1cccc(NC(=O)C2Cc3c(-c4ccc(Cl)cc4)ccnc3O2)c1 (stereo not drawn) do in these assays?
AMA1-RON2 inh: 0%; FMDV inh: 35µM*

Results for COC(=O)/C=C1/SC(=NC(=O)c2ccc(OC)cc2)NC1=O ?
AmpC detergent: -1%; AMA1-RON2 inh: 22%; FMDV inh: -10%; Sm TGR block: -12%; AmpC inh no detg: -19%

How did CN1CCC(=O)N([C@H](CSc2ccccc2)Cc2ccccc2)CC1 do in these assays?
AmpC detergent: -11%; AMA1-RON2 inh: 1%; FMDV inh: -5%; Sm TGR block: -24%; AmpC inh no detg: 46%

Results for O=C(N/N=C/C=C\c1ccco1)c1ccccn1 ?
AmpC detergent: 3%; AMA1-RON2 inh: inconclusive; FMDV inh: 67%; Sm TGR block: 10µM*; AmpC inh no detg: -19%

Compound activity from PubChem.
